PubChem BioAssay (NCATS)
A number with no mark means an inactive call. Inconclusive results are not listed. Entries that show only a call come without a potency. Calls of active or inactive are those of the source. Unless noted, calls follow the shape of the dose curve; as a rule, active = well fitted curve in the direction sought with a large enough effect; inconclusive = small, poorly fitted or top-dose-only effect, or another doubt; inactive = no such curve, though single readings can be large; an effect the other way counts as inactive or inconclusive.

Key:
[1] = P-glycoprotein substrates identified in KB-8-5-11 adenocarcinoma cell line, qHTS therapeutic library screen (AID 1346987); conditions: KB-8-5-11 (P-gp overexpressing) viability, CellTiter-Glo, 72 h; series mostly up to 44.5 µM; also: nearly all actives have a fitted effect of over 65% in size
Method in brief: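 Compounds are pinned in dose-response onto KB-8-5-11 cells (500 cells/well, colchicine-free medium) and left 72 h at 37 degree C. CellTiter-Glo luminescence then yields AC50 values.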

Furin (Homo sapiens) = Furin (Homo sapiens) (UniProt P09958); test: Furin counterscreen qHTS for Zika virus inhibitors (AID 1347149); conditions: furin enzymatic counterscreen, fluorogenic substrate; series mostly up to 57.5 µM; also: nearly all actives have a fitted effect of over 70% in size; also: potency is read from the fitted curve at half-maximal effect
Method in brief: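 Counterscreen measures cleavage of 2 microM BOC-RVRR-AMC, below its ~15 microM Km, by 5 nM full-length human furin at pH 7.0 after a 15-min compound preincubation. Inhibition derives from the 15-min fluorescence increase at 37C.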

[2] = qHTS assay for small molecule agonists of the antioxidant response element (ARE) signaling pathway (AID 651741; active = well fitted activation curve with a large enough effect in the signal ratio; the % refers to the signal ratio); conditions: HepG2 ARE-bla reporter, beta-lactamase FRET ratio, 16 h; series mostly up to 96 µM
Method in brief: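 Beta-lactamase reporter under ARE control in HepG2 cells, 2,000 per well, was induced by 16 h compound treatment at 37 C. Read-out was fluorescence from LiveBLAzer B/G FRET substrate after 2 h at room temperature.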

[3] = qHTS assay for small molecule disruptors of the mitochondrial membrane potential - 1 hr assay (AID 651754; calls by dose curve; also: nearly all actives have a fitted effect of over 35% in size); conditions: series mostly up to 92.2 µM
Method in brief: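 Mitochondrial potential in living HepG2 cells after 1 hr compound treatment at 37C was read with Mito-MPS dye added for a further 30 min. Red aggregate and green monomer fluorescence were measured; loss of potential leaves dye as cytoplasmic monomers.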

[4] = qHTS assay for small molecule disruptors of the mitochondrial membrane potential - 5 hr assay (AID 651755; calls by dose curve; also: nearly all actives have a fitted effect of over 40% in size); conditions: JC-1-type ratio dye; series mostly up to 92.2 µM
Method in brief: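 Membrane-potential dye readout: red aggregate (540 ex/590 em) versus green monomer (490 ex/535 em) fluorescence after 30 min dye loading, following 5 hr compound exposure at 37C of overnight-plated HepG2 cells.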

[5] = target: Tumor necrosis factor (Homo sapiens) (UniProt P01375); test: qHTS assay to identify small molecules that stimulate Tumor Necrosis Factor-alpha (TNF-alpha) secretion (AID 651757; active = well fitted curve in the direction sought with a large enough effect in the signal ratio; the % refers to the signal ratio); conditions: Human cells, HTRF 665/615 ratio; series mostly up to 92.2 µM
Method in brief: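 Secreted TNF-alpha quantified by TR-FRET sandwich of two labeled anti-TNF-alpha antibodies, incubated 3 hr at room temperature. Preceded by 17 hr, 37 C compound treatment of THP-1 cells at 3000 cells/well.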

[6] = target: Peroxisome proliferator-activated receptor alpha (Homo sapiens) (UniProt Q07869); test: qHTS assay for small molecule agonists of the peroxisome proliferator-activated receptor alpha (PPARalpha) signaling pathway (AID 651778); conditions: PathHunter PPARalpha complementation, chemiluminescence, 6 h; active compounds read high
Method in brief: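 Chemiluminescence from complemented enzyme reported PPARalpha activation in cells after 6 hr of compound treatment at 37 C. The detection reagent was incubated for 60 min at room temperature, and compounds were scored as agonists.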

[7] = target: Nuclear receptor ROR-gamma (Homo sapiens) (UniProt P51449); test: qHTS assay for small molecule antagonists of the retinoid-related orphan receptor gamma (ROR-gamma) signaling pathway (AID 651802); conditions: ROR-gamma antagonist cell reporter assay; series mostly up to 92.2 µM;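 also: CHO cells with doxycycline-induced ROR-gamma expression; luciferase reporter luminescence driven by ROR response element; nearly all actives have a fitted effect of over 60% in size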
Method in brief: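 Luminescence (One-Glo, 30 min RT) measured 16 h after compound addition and doxycycline induction at 37C. Reporter: RORE-luciferase under TET-inducible ROR-gamma in CHO cells.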

[8] = qHTS assay for small molecule agonists of the antioxidant response element (ARE) signaling pathway measured by Nrf2-dependant transcriptional activity (AID 720636; active = well fitted curve in the direction sought with a large enough effect in the repeat runs; an effect the other way counts as inactive or inconclusive;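 also: HepG2 cells with an ARE-driven luciferase reporter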); conditions: ARE-luc HepG2, Nrf2 luciferase reporter, 16 h; series mostly up to 92.4 µM
Method in brief: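 ONE-Glo luminescence, read 30 min after reagent addition at room temperature, reflected ARE reporter activity in HepG2 cells that had been incubated with compound for 16 hr at 37 C in 1% dialyzed FBS.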

[9] = qHTS assay for small molecule antagonists of the retinoid-related orphan receptor gamma (ROR-gamma) signaling pathway - cell viability counter screen (AID 720652; active = well fitted curve in the direction sought with a large enough effect in the repeat runs; an effect the other way counts as inactive or inconclusive;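 also: CHO reporter cells with doxycycline-induced ROR-gamma expression; compound exposure lasted 16 hr before ATP read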); conditions: RORgamma reporter cell line viability counter screen; series mostly up to 92.2 µM
Method in brief: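 Cytotoxicity counter screen: intracellular ATP (CellTiter-Glo luminescence) measured in the doxycycline-induced CHO RORE-luciferase reporter line after 16 hr compound exposure at 37 C, 5% CO2.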

[10] = qHTS assay for small molecule agonists of the antioxidant response element (ARE) signaling pathway measured by Nrf2-dependant transcriptional activity - cell viability counter screen (AID 720653; active = well fitted curve in the direction sought with a large enough effect in the repeat runs; an effect the other way counts as inactive or inconclusive); conditions: ARE-bla HepG2 viability, CellTiter-Glo ATP luminescence, 16 h; active compounds read low
Method in brief: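 Cytotoxicity counter screen: intracellular ATP quantified by CellTiter-Glo luminescence in the same ARE-bla HepG2 plates, after 16 h compound exposure and a 2 h beta-lactamase substrate step.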

[11] = qHTS assay for cell viability of HEK293 cells (AID 743288); conditions: ATP luminescence (CellTiter-Glo), 18 h, active compounds read low; also: nearly all actives have a fitted effect of over 50% in size
Method in brief: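 HEK293, 18 h, 37 C, ATP luminescence. Cells at 2,000/well were allowed at least 5 h to settle before dosing; CellTiter-Glo developed 30 min at RT.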

[12] = qHTS assay for cell viability of the p53RE-bla HCT-116 cell line (AID 743292); conditions: p53RE-bla HCT-116 viability, ATP luminescence, 16 h; series mostly up to 95 µM; also: nearly all actives have a fitted effect of over 55% in size
Method in brief: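 After plating at 4,000 cells per well and a 5 h rest at 37 C, HCT-116 cells carrying p53RE-bla received test chemicals in DMSO. Sixteen hours later at 37 C, CellTiter-Glo was added and luminescence recorded following 30 min at room temperature.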

Furin (Homo sapiens), sequence (P09958 whole entry, looked up): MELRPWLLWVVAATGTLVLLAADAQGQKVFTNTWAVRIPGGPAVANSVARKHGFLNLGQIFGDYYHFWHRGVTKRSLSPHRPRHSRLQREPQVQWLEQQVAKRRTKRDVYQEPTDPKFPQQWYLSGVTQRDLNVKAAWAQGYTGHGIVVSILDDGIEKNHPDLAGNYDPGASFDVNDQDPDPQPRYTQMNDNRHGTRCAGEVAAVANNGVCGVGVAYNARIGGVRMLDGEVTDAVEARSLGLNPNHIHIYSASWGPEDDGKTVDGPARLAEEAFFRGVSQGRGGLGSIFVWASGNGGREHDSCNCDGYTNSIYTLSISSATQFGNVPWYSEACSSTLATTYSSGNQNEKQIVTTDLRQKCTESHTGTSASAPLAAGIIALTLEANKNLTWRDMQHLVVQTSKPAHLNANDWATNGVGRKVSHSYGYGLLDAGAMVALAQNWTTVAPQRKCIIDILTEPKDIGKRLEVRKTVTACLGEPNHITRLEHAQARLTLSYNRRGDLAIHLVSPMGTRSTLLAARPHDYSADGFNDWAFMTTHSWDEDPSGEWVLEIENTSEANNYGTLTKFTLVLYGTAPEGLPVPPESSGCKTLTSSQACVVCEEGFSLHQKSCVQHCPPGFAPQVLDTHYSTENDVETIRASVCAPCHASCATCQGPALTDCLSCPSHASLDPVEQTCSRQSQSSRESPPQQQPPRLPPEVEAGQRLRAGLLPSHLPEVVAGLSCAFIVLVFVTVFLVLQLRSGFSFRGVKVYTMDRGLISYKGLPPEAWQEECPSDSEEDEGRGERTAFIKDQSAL
Tumor necrosis factor (Homo sapiens), sequence (P01375 whole entry, looked up): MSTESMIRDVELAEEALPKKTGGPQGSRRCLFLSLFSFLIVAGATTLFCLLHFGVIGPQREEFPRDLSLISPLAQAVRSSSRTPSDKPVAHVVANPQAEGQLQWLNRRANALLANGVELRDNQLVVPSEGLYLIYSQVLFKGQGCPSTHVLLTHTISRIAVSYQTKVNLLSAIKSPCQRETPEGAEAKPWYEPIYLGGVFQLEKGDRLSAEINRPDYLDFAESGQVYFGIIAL
Nuclear receptor ROR-gamma (Homo sapiens), sequence (P51449 whole entry, looked up): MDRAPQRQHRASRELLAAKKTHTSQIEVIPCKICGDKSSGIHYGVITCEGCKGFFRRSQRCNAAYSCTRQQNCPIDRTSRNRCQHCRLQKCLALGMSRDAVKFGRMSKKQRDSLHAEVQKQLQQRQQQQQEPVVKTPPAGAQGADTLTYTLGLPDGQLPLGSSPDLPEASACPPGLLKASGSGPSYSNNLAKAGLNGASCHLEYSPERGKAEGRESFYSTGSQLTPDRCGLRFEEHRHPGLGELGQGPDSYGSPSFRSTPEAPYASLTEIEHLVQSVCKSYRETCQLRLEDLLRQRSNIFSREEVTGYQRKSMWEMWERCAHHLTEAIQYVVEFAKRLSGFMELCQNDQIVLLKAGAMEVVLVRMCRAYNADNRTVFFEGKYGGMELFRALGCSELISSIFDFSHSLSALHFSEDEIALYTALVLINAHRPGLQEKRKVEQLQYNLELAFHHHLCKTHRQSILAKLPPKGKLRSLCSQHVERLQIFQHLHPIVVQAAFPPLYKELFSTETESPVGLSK
Peroxisome proliferator-activated receptor alpha (Homo sapiens), sequence (Q07869 whole entry, looked up): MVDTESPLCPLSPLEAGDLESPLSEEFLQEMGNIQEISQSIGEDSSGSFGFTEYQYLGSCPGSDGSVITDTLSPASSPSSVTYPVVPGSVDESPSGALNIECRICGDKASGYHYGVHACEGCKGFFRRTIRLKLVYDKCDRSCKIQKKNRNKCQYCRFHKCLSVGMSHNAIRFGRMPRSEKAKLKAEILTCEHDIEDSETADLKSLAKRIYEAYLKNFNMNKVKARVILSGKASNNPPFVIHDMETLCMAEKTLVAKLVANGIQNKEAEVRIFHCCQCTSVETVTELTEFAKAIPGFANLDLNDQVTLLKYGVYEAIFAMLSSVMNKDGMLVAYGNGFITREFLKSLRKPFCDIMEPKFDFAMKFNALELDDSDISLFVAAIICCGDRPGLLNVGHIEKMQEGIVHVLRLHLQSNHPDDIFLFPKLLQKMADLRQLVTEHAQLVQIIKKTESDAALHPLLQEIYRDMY

OC[C@H]1O[C@@H](Oc2cc(O)cc(-c3cc4ccc(O[C@@H]5O[C@H](CO)[C@@H](O)[C@H](O)[C@H]5O)cc4o3)c2)[C@H](O)[C@@H](O)[C@@H]1O
Potency [1]: inactive

CNc1nc(C)nc(N[C@H]2CCC[C@@H](C(=O)NCc3ccc(C#N)cc3C(F)(F)F)C2)n1
Potency [1]: inactive

CC(=O)O[C@@H]1C[C@@H](C)[C@](O)(CCC2=CC(=O)OC2)[C@@]2(C)CCCC(C)(C)C12 (stereo partly specified)
Potency [1]: inactive

O=C(O)c1ccncc1Nc1nn(CCN2CCC(F)(F)CC2)c2ccc(F)cc12
Potency [1]: inactive

O=C(Cc1ccc(Cl)cc1)Nc1cnccc1C(=O)O
Potency [1]: inactive

C[C@@H]1O[C@@H](OC[C@H]2O[C@@H](OCc3ccccc3)[C@H](O)[C@@H](O)[C@@H]2O)[C@H](O)[C@H](O)[C@H]1O
Potency [1]: inactive

CCOC(=O)C(CCc1ccccc1)NC1CCCN2CCCC(C(=O)O)N2C1=O (stereo unspecified)
Potency [1]: inactive

C/C(=C\C1CCC(C)C2CCC3(C)OC123)C(=O)O (stereo unspecified)
Potency [1]: inactive

COc1cc2c(c(OC)c1O)C(c1ccc(O)cc1)C1C(=O)OC3C(COC(=O)C1=C2)OC(CO)(OC1OC(COC(=O)/C=C/c2ccc(OC4OC(C)C(O)C(O)C4O)cc2)C(O)C(O)C1O)C3O (stereo unspecified)
activity change, negative = cytotoxicity [1]: 2.8% [at 9.29 µM]

C=C1CC/C=C(/CO)C(=O)C[C@@H]2[C@@H]1C[C@@]2(C)COC(C)=O
Potency [1]: inactive

CNC(=O)c1ccc2c(c1)CCO[C@H]2CCN1CCN(c2ccc(C(N)=O)cc2)CC1
Potency [1]: inactive

COC(=O)C1=CO[C@@H](O[C@@H]2O[C@H](CO)[C@@H](O)[C@H](O)[C@H]2O)[C@H]2[C@@H]1C=C[C@]21C=C([C@H](C)OC(=O)/C=C/c2ccc(O[C@@H]3O[C@H](CO)[C@@H](O)[C@H](O)[C@H]3O)cc2)C(=O)O1
Potency [1]: inactive

C=C(C)[C@@]1(O)C[C@@]2(C)C(=CC1=O)CC[C@@H](O)[C@@H]2C
Potency [1]: inactive

CCC(C)C1NC(=O)C2C(C)CCN2C(=O)C(CC(O)CO)OC(=O)CCNC(=O)C(C)N(C)C(=O)C(C(C)C)N(C)C1=O (stereo unspecified)
Potency [1]: inactive

CC1(C)CC[C@]2(C(=O)O)CC[C@]3(C)C(=CCC4[C@@]5(C)C[C@@H](O)[C@H](O)[C@](C)(CO)C5CC[C@]43C)[C@@H]2[C@@H]1O (stereo partly specified)
Potency [1]: inactive

C=C(C)[C@@H]1CC[C@]2(C(=O)O)CC[C@]3(C)[C@H](CCC4[C@@]5(C)CCC(=O)C(C)(C)C5C(O)C[C@]43C)C12 (stereo partly specified)
Potency [1]: inactive

C=C1C(O)C(O)C2(CC3C(C)=CCC4C(C)(C(=O)O)CCCC34C)OC2C1O (stereo unspecified)
Potency [1]: inactive

CC[C@@H]1[C@H]2CCCCN3C(=O)C[C@H]([C@@H]4[C@H]1OC(=O)[C@H]4C)[C@@H]23
Potency [1]: inactive

COc1cc(O)c(C(=O)O)c(CCc2ccccc2)c1
Potency [1]: inactive

CC1=C2CC(=O)C(C)CC/C=C(\C)CC2(O)OC1=O (stereo unspecified)
Potency [1]: inactive

COc1cc(Nc2nc3ccccc3nc2NS(=O)(=O)c2cccc(NC(=O)c3ccc(C)c(OC)c3)c2)cc(OC)c1
Potency (Furin (Homo sapiens)): inactive

Cc1nc2ccccc2c(-c2ccc3c4c(ccnc24)CCO3)c1[C@H](OC(C)(C)C)C(=O)O
Potency [1]: inactive

O=C(O)CC1CCC(c2ccc(-c3ccc(Nc4ccc(C(F)(F)F)nc4)cn3)cc2)CC1 (stereo unspecified)
Potency (Furin (Homo sapiens)): 78.4 µM (active)

C/C=C/C=C/C=C/C(=O)O[C@@H]1[C@@H](OC)C2=C(C(=O)N(C(CCC(=O)O)C(=O)O)C2)[C@@]2(C)CCCC(C)(C)[C@H]12 (stereo partly specified)
Potency [1]: inactive | Potency (Furin (Homo sapiens)): inactive

C/C(=C\CC/C(C)=C/CC[C@]1(C)CCc2cc(O)cc(C)c2O1)CC/C=C(\C)C(=O)O
Potency [1]: inactive | Potency (Furin (Homo sapiens)): inactive

C=C1C[C@]23C[C@@]1(O)CC[C@H]2[C@@]12C=C[C@H](O)[C@@](C)(C(=O)O1)[C@H]2[C@@H]3C(=O)O
outcome [2]: inactive | outcome [3]: inactive | outcome [4]: inactive | outcome [5]: inactive | max response [6]: -2.22% | outcome [7]: inactive | outcome [8]: inactive | outcome [9]: inactive | max response [10]: 2.88% | max response [11]: 3.04% | outcome [12]: inactive | Potency [1]: inactive

C=C1C2CCC3CC2(CC(O)C2(O)C1CC(OC1OC(CO)C(O)C(O)C1O)C2(C)C)CC3(C)O (stereo unspecified)
Potency [1]: inactive | Potency (Furin (Homo sapiens)): inactive

C=C1C2CCC3C(CCC4[C@@]3(C)CCC[C@@]4(C)C(=O)O)(C2)[C@@H]1OC(=O)/C(C)=C\C (stereo partly specified)
Potency [1]: inactive | Potency (Furin (Homo sapiens)): inactive

CC(C)c1cc2c(c(O)c1O)[C@@]13CCCC(C)(C)C1[C@@H](O)[C@@H]2OC3=O (stereo partly specified)
Potency [1]: inactive

Cc1ccc2[nH]c(=O)c(C3=NN(C(=O)CCC(=O)O)C(c4ccc(Br)cc4)C3)c(-c3ccccc3)c2c1 (stereo unspecified)
Potency [1]: inactive | Potency (Furin (Homo sapiens)): 69.8 µM (active)
